Assay outcomes from PubChem BioAssay.
Sampled rows, rich in hits. Any-hit rate of the full collection: about 19%.
S-ASM inh: Inhibitors of Secretory Acid Sphingomyelinase (S-ASM): qHTS. Potency, µM (series often up to 57.5 µM), most hits filed as inhibitors. Sphingomyelin phosphodiesterase (Homo sapiens), P17405. AID 504937, 2011. placental ASM, HMU-PC fluorogenic substrate, 60 min. 340,000 tested, 0.006% active
Target sequence (P17405 47-631 limits assumed): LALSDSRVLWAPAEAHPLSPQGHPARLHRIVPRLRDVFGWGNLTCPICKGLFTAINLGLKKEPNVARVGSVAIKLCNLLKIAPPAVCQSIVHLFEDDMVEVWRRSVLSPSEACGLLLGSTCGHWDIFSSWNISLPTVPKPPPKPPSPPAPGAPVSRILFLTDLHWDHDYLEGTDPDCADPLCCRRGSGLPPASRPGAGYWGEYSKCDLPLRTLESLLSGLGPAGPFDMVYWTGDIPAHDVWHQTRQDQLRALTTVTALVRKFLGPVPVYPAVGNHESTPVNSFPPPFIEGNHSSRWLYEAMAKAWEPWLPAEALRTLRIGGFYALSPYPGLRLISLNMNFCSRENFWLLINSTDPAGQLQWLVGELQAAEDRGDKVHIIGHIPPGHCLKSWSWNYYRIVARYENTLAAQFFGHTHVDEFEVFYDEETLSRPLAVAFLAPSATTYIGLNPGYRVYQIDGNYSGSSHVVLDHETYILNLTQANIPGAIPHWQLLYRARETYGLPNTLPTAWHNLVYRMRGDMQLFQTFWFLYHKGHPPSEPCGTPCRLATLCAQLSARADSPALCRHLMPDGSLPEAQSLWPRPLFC
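Human placenta-derived ASM enzyme was preincubated with compound for 10 minutes at room temperature, then given fluorogenic substrate HMU-PC0 (9 uM final) for 60 minutes at 37 °C; a pH 10 stop preceded fluorescence reading at Ex 386/Em 447 nm.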
TGFb SMAD3 inh: qHTS for Inhibitors of TGF-b | 410,000 tested, 1.2% active | HepG2 CAGA-GFP TGF-b/SMAD3 reporter, GFP fluorescence, 18 h; TGF-beta stimulated, 500 pg/mL final | Potency, µM (titrated, usually from 46.1 µM), most hits filed as inhibitors; also: nearly all actives have a fitted effect of over 65% in size
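HEPG2 CAGA-GFP cells (1000/well, DMEM with 1% FBS) were pre-incubated 2 h at 37 degrees C, given compound by pin tool, then stimulated with TGF-beta at 500 pg/mL final for 18 h before per-cell GFP fluorescence imaging.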
IL-1B inflam inh: qHTS for Inhibitors of Inflammasome Signaling: IL-1-beta AlphaLISA Primary Screen; activity change, % at 57.5 µM; THP-1 LPS/ATP IL-1B secretion, AlphaLISA, 16 h; stronger effect = lower value; 360,000 tested, 4.7% active; in the data active = activity change below about -50%; inconclusive = mostly about -30% to -49%
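Secreted IL-1B measured by AlphaLISA bead assay after 16 h compound exposure of THP-1 cells; compounds (final up to 57.5 uM) added 1 h before LPS (250 ng/mL) and ATP (1.25 mM) stimulation; lower signal means less secretion.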
TDP1 cell noCPT: qHTS for Inhibitors of human tyrosyl-DNA phosphodiesterase 1 (TDP1): qHTS in cells in absence of CPT; DT40 Tdp1-/- hTDP1 cells, no CPT, ATP luminescence, 48 h; Potency, µM (titrated, usually from 46.2 µM), actives largely listed as inhibitors; 420,000 tested, 15% active; also: nearly all actives have a fitted effect of over 55% in size
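A cellular qHTS used chicken DT40 cells lacking endogenous Tdp1 but carrying stably transfected human TDP1. Compounds were applied without camptothecin, and cell growth kinetics were judged by ATP-dependent luminescence after ≥48 hr.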
DT40 TDP1 CPT: qHTS for Inhibitors of human tyrosyl-DNA phosphodiesterase 1 (TDP1): qHTS in cells in presence of CPT | 420,000 tested, 12% active | AID 686979, 2013 | Potency, µM (titrated, usually from 46.2 µM), most hits filed as inhibitors | chicken DT40 Tdp1-/-;hTDP1 cells + 20 nM CPT, ATP luminescence, 48 h; also: nearly all actives have a fitted effect of over 55% in size
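Cell growth measured by CellTiter-Glo luminescence after a minimum 48 h, 37 C compound exposure with 20 nM CPT in Tdp1-knockout DT40 cells stably expressing hTDP1, seeded 400/well; qHTS titration format.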
HepG2 tox: qHTS for Inhibitors of TGF-b: Cytotox Counterscreen; HepG2 CAGA-GFP viability, ATP luminescence, 18 h; Potency, µM (top dose mostly 46.1 µM), hits mostly cytotoxic; 410,000 tested, 0.76% active; AID 588856, 2011
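HepG2 CAGA-GFP cells (1000/well, DMEM with 1% FBS) received compound, then TGF-beta at 500 pg/mL final, and were incubated 18 hours at 37 degrees C. Viability was read by CellTiter-Glo luminescence. Media-only wells were set as complete cell-killing and DMSO as no toxicity.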
Hits are given with their value; 0 = inactive; ? = inconclusive; - = no result given; ! = not confirmed by another sample; [ ] = another dose, or the depositor's remark. Unless noted, calls follow the shape of the dose curve; as a rule, active = well fitted curve in the direction sought with a large enough effect; inconclusive = small, poorly fitted or top-dose-only effect, or another doubt; inactive = no such curve, though single readings can be large; an effect the other way counts as inactive or inconclusive.

SMILES	S-ASM inh	TGFb SMAD3 inh	IL-1B inflam inh	TDP1 cell noCPT	DT40 TDP1 CPT	HepG2 tox
Cc1o[nH]c(=O)c1C[C@H](N)C(=O)O	-	-	-	0	0	-
CCN(CC)P(c1n(C)cc[n+]1C)N(CC)CC	0	0	0	23µM	?	0
NCCc1cc(O)c(O)cc1O	0	0	0	3.7µM	5.2µM	0
COc1cccc(CNC(=O)c2cc3c(-c4ccccc4F)nn(C)c3s2)c1	-	0	-	16.4µM	?	0
O=C(CC[N+](=O)[O-])OCC1OC(O)C(OC(=O)CC[N+](=O)[O-])[C@@H](OC(=O)CC[N+](=O)[O-])C1OC(=O)CC[N+](=O)[O-] (stereo partly specified)	-	-	-	5.8µM	?	-
O=C(c1ccc(CNS(=O)(=O)c2ccc(Br)cc2)cc1)N1CCC2(CC1)OCCO2	0	0	0	9.2µM	?	0
O=C(c1ccco1)N1CCN(C(=O)c2ccc(COc3ccc(Cl)cc3Cl)o2)CC1	0	0	0	?	26µM	0
O=c1nc(/C=C/c2ccc(Cl)cc2Cl)cc(C(F)(F)F)[nH]1	0	16µM	-87	?	0	11µM
CC(Cc1ccccc1)NC(=O)/C=C/c1ccc(Cl)cc1 (stereo unspecified)	0	0	-54	?	?	0
C#CCOS(=O)OC1CCCCC1Oc1ccc(C(C)(C)C)cc1 (stereo unspecified)	-	-	-	0	0	-
CNCC/C=C/c1cccnc1	-	-	-	0	0	-
O=C(Nc1ccc2ccccc2c1)N1C[C@H]2C[C@@H](C1)c1cccc(=O)n1C2	0	0	0	0	0	0
CC12CCC(=O)C=C1C=CC1C2CCC2(C)C(O)CCC12 (stereo unspecified)	0	0	0	0	0	0
CCN(C(=O)Cn1c(=O)oc2cc(S(=O)(=O)N3CCCC3)ccc21)c1cccc(C)c1	-	-	-	?	?	0
CS(=O)(=O)c1ccc(C2=C(CNC(=O)c3cccs3)[C@H]3CC[C@@H](C2)N3CCOc2ccccc2)cc1	-	0	0	0	0	0
CC(=O)OC1C2C(OC(=O)Cc3ccccc3)C(C)CC2(OC(C)=O)C(=O)/C(C)=C/C2C(CC[C@@]13CO3)C2(C)C (stereo partly specified)	-	-	-	0	0	-
CC(NCc1ccc(Cl)c(Cl)c1)C(O)c1ccccc1 (stereo unspecified)	0	?	?	?	16.4µM	0
COc1ccc(C(=O)NC(=S)NNC(=O)c2cccnc2)cc1	0[11.5 µM]	0	0	?	?	0
CCN(CC)CCNC(=O)c1c(C)[nH]c(/C=C2\C(=O)Nc3ccc(F)cc32)c1C	-	-	-	3.8µM	4.2µM	-
O=[N+]([O-])[N-][n+]1cnn(Cc2ccccc2)c1	0	0	0	0	0	0
Cc1cccc(N2CCC3(CC2)C(=O)NC(=O)NC3=O)c1	0	0	0	0	0	0
Cc1ccc(CCNC(=O)C2CCCN(Cc3nc(-c4cccc(Cl)c4)oc3C)C2)cc1 (stereo unspecified)	-	0	-	15µM	12µM	0
O=C(Nc1ccccc1)Oc1ccccc1	0	0	0	0	0	0
CCc1ccc(NC(=O)c2ccc(F)c(S(=O)(=O)N3CCc4ccccc4C3)c2)cc1	-	0	-	21µM	?	0
COc1cc(C(=O)NC2CC3CCCC(C2)N3CC(=O)Nc2ccccc2)cc(OC)c1OC (stereo unspecified)	0	0	0	?	?	0
SMILES	S-ASM inh	TGFb SMAD3 inh	IL-1B inflam inh	TDP1 cell noCPT	DT40 TDP1 CPT	HepG2 tox
CN(c1ccccc1N(C)S(=O)(=O)c1ccccc1)S(=O)(=O)c1ccccc1	0	0	0	?	0	0
CN(Cc1ccccc1)C(=O)c1cccc(NC(=O)Cc2ccc([N+](=O)[O-])cc2)c1	0	?	?	15µM	23µM	0
Cc1ccc(S(=O)(=O)N(C)C)cc1NC(=O)C(C)[N+]12CCN(CC1)CC2 (stereo unspecified)	0	0	0	0	0	0
COc1ccc(N2C(=O)CS(=O)C(c3ccccc3)C2=O)cc1 (stereo unspecified)	0	?	0	20.6µM	?	0
CC/C(=N\Nc1ccccc1)c1c(O)n(C)c(=O)n(C)c1=O	0	0	0	?	?	0
Cc1cc(C)cc(OCC(=O)Nc2ccc(-c3nc4ccccc4s3)cc2)c1	-	0	-	9.2µM	10µM	0
Oc1ccc(Cl)c(Cl)c1Cl	0	0	0	0	0	0
c1ccc(CCN2CCCCC2)cc1	-	0	-	0	0	0
CCC(=NC(C)c1ccccc1)c1c(O)n(C)c(=O)n(C)c1=O (stereo unspecified)	0	0	0	7.3µM	21µM	0
COc1cc([C@@H]2c3cc4c(cc3[C@H](O)[C@H]3COC(=O)[C@H]23)OCO4)cc(OC)c1OC	0	0	0	0.15µM!	0.15µM	0
O=C1NC(=O)N(c2ccccc2)C(=O)/C1=C/c1ccoc1	0	0	0	0	?	0
CC(C)COc1ccc(Cc2c(O)[nH]c(=S)[nH]c2=O)cc1	0	0	0	0	0	0
c1ccc2c[n+](CCCCCCCCCC[n+]3ccc4ccccc4c3)ccc2c1	-	-	-	8.3µM	10µM	-
O=C(NCCSc1c(-c2ccc(F)cc2)[nH]c2ccccc12)c1ccc(S(=O)(=O)N2CCOCC2)cc1	-	?	-	4.1µM	5.2µM	0
Cc1ccc(C(=O)Nc2ccncc2)cc1S(=O)(=O)N1CCCCC1	-	0	0	18.4µM	23.1µM	0
C[C@@H]1CN([C@@H](C)CO)C(=O)CCCn2nncc2CO[C@@H]1CN(C)C(=O)Oc1cccc2ccccc12	-	0	0	0.58µM	0.52µM	0
CCCCC[C@H]1CCCCC[C@@H](O)C[C@H](O)[C@H](O)/C=C/C(=O)O1	-	-	0	?	?	-
